Test results: PubChem BioAssay (NCI)
Values joined by “and” are separate entries in the source; they are usually repeats but may differ in a detail not shown here. Equal entries are not always repeated. About 83,000 compounds went through this panel and 20% of them were active in at least one assay; those are over-represented in the sample as a whole.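 Cells were grown in 96-well plates and exposed to the test compound at a single concentration for 48 hours; results are reported as percent growth, with values below 10 considered active.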 Active and inactive are the calls of the source.

system: HL-60(TB) leukemia; assay: NCI-60 one-dose screen, 48 h (100 = growth as untreated, 0 = no growth, -100 = all killed); conditions: 10 µM unless noted

| SMILES | growth |
| --- | --- |
| O=C(CN1C(=O)S/C(=C\C(Cl)=C\c2ccccc2)C1=O)NCCc1ccc(O)cc1 | 3.33% (active) |
| COc1ccc(/C=C2/SC(=Nc3c(C)nn(-c4ccccc4)c3N)NC2=O)cc1 | 16.6% (inactive) |
| Clc1ccc(/C=N\N2CCCCCC2)cc1 | 99.3% (inactive) and 77.3% (inactive) |
| Oc1c(Cl)cc(Cl)c(Cl)c1CNCCNCc1c(O)c(Cl)cc(Cl)c1Cl | -10.5% (active) |
| O=C(/C=C/c1cccc(O)c1)c1cccc(-n2cc(-c3ccccc3)[nH]c2=O)c1 | 42.1% (inactive) |
| Cc1ccn2cc(Cc3cc(=O)oc4c3ccc3ccccc34)c(=O)nc2c1 | 86.1% (inactive) |
| CC1(C)OC2C(CO[Si](C)(C)C(C)(C)C)OC(n3c(I)c(C#C[Si](C)(C)C)c(=O)[nH]c3=O)C2O1 (stereo not given) | 69.5% (inactive) |
| Cc1cc(C(c2ccccc2)c2ccccc2)ccc1NS(=O)(=O)c1ccccc1 | 78.5% (inactive) |
| CC(CCC#N)(CCC#N)C(=O)c1ccccc1 | 88.7% (inactive) |
| CN1C2CCC1CN(c1cnc(C(=O)Nc3cc(F)cc4cccnc34)cn1)C2 | 5.69% (active) |
| COc1ccc(/C=C\c2nc3ccccc3s2)cc1OP(=O)(O)O | -1.37% (active) |
| Oc1nc(NCCc2ccccc2)sc1/C=C1\C=Nc2ncccc21 | -6.57% (active) and 6.77% (active) |
| O=C1CCN(Cc2ccccc2)C(=S)N1 | 86.8% (inactive) and 113% (inactive) |
| COc1cc(CNC(=O)CCCC/C=C/C(C)C)ccc1OCc1nnc(Nc2ccccc2F)o1 | 89.7% (inactive) |
| COc1ccc(C(=O)/C=C/c2cc3ccccc3[nH]c2=O)cc1 | 33.7% (inactive) |
| CC(C)(C)n1cc(-c2ccnc(NCCCNS(=O)(=O)c3ccc(Cl)cc3)c2)c(-c2cccc(F)c2)n1 | 85.8% (inactive) |
| COc1cc2nc(-c3ccc(C(F)(F)F)cc3)cc(OCCCN3CCCCC3)c2cc1OC | 25% (inactive) |
| CCN(CC)S(=O)(=O)c1cccc(-c2ccc3c(NC(=O)C4CC4)n[nH]c3c2)c1 | 10.3% [6.25 µM] (inactive) |
| CCCCCCCCCCCCCCCCOP(=O)([O-])OCC[N+](C)(C)C | -29.6% (active) |
| COc1ccc(-c2cn(-c3cccc(C(=O)/C=C/c4ccc(O)c(OC)c4)c3)c(=O)[nH]2)cc1 | -2.62% (active) |

| SMILES | growth |
| --- | --- |
| CCN1CCN(c2nc(NCCNc3ccnc4cc(Cl)ccc34)c3ccccc3n2)CC1 | -67.1% (active) |
| Oc1ccc(Cl)cc1Cc1cc(Cl)ccc1O | 33.8% (inactive) |
| CN1CCN(Cc2ccc(NC(=O)c3cncc(C#Cc4cnc(N)c5ccccc45)c3)cc2C(F)(F)F)CC1 | -46.3% (active) |
| CC(C)(C)Nc1c(-c2cccs2)nc2ncccn12 | 66.6% (inactive) |
| CCOC(=O)C(CCC(C)C)C(=O)OCC | 72.8% (inactive) |
| O=C(/C=C/c1cn(-c2ccccc2)nc1-c1ccc([N+](=O)[O-])cc1)c1ccc(Cl)cc1 | 69.1% (inactive) |
| Cc1[c-]onc1C.Cc1[c-]onc1C.[Ag].[Ag].[NH-]S(=O)(=O)c1ccc(N=Nc2cc(N=Nc3ccc(S([NH-])(=O)=O)cc3)c3c(NC(=O)C(Cl)Cl)cccc3c2OC(=O)C(Cl)Cl)cc1 | 38.1% (inactive) |
| CN1C(=O)/C(=C/c2ccc(C(=O)Nc3ncc(Cc4ccc(Cl)cc4)s3)cc2)SC1=S | 57.6% (inactive) |
| CC(O)(CC(=O)CC(=O)c1ccccc1)c1ccccc1 (stereo not given) | 101% (inactive) and 90.1% (inactive) |
| N/C(=N\C(N)=N\c1nc2ccccc2s1)c1cccc(Br)c1 | 95.4% (inactive) |
| CN1[C@@H]2CC[C@H]1/C(=C\c1ccccc1)C(=O)/C2=C/c1ccccc1 | 37% (inactive) |
| COc1cc(/C=N/NC(=O)c2ccccc2Nc2cccc(C(F)(F)F)c2)ccc1O | 26.9% (inactive) |
| CCN(CC)c1nc(SCc2ccccc2Cl)ncc1C | 89.7% (inactive) |
| CCN(CC)c1ccc2c(c1)Oc1nc(N)c(C#N)c(N)c1C2Sc1ccc(SC)cc1 (stereo not given) | -31.7% (active) |
| CCCC1CCC(O)(C(C)(O)C(=O)NC2C(=O)N3NCCCC3C(=O)N(O)C(C)C(=O)N3NCCCC3C(=O)N3NCC(O)CC3C(=O)NC(C)C(=O)OC2C(C)C)OC1CC (stereo not given) | -91.3% (active) |
| COc1cc(/C=C2/Oc3cc4occc4c(OC)c3C2=O)ccc1OCC(=O)Nc1ccncc1 | 106% (inactive) |
| CC(C)CCNC(=O)Cn1cccc(NC(=O)OCc2ccccc2)c1=O | 103% (inactive) |
| Nc1nc(N)c2cc(S(=O)(=O)c3ccccc3)ccc2n1 | 23.2% (inactive) and 20.7% (inactive) |
| Cc1cc(C(=O)CSc2nc3ccccc3c(=O)[nH]2)c(C)n1C | 102% (inactive) |
| Cc1cc(=O)n(Nc2ccccc2)c(O)c1C#N | 90.3% (inactive) |
